# Experimental data reported in PubChem BioAssay (NCATS).
# Inconclusive results are not listed. Entries that show only a call come without a potency. Activity calls are given as the source filed them. Unless noted, calls come from the whole dose curve; as a rule, active = well fitted curve in the direction sought with a large enough effect; inconclusive = small, poorly fitted or top-dose-only effect, or another doubt; inactive = no such curve, though single readings can be large; an effect the other way counts as inactive or inconclusive.
# Columns and labels:
# [1] = AP1 Signaling Pathway (AID 357; active = well fitted curve in either direction with a large enough effect, not every such curve was filed as active)
# Outline: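 AP-1-bla ME-180 cells with beta-lactamase reporter under AP-1 response element, stimulated with EC50 EGF; compounds titrated, 5 hours at 37 degrees Celsius. CCF4 read at 460/530 nm ratio; positive and negative modulators judged by AC50.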
# [2] = target: Cytochrome P450 1A2 (Homo sapiens) (UniProt P05177); test: p450-cyp1a2 (AID 410; calls by dose curve; note: potency is the fitted concentration of half-maximal effect)
# Outline: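 Luminescent readout of luciferin formed from Luciferin-ME by human CYP1A2; data normalized against complete inhibition by 57 uM furafylline. Enzyme 20nM, substrate 100uM at Km, 100mM KPO4 buffer, 60 min reaction at room temperature.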
# [3] = NFAT Signaling Pathway (AID 444; active = well fitted curve in either direction with a large enough effect, not every such curve was filed as active;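 note: carbachol stimulus at about its EC50 of 1 µM final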); conditions: Jurkat NFAT-bla M1, carbachol, beta-lactamase ratio, 5 h; at 38 µM (top of the series)
# Outline: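 Jurkat cells with NFAT-driven β-lactamase reporter and co-expressed M1 receptor, stimulated with carbachol (final 1 uM, ~EC50), compound titration, 5 h at 37 °C. CCF4 loaded 1 h at RT; 460/530 nm ratio gave %activity and AC50.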
# [4] = target: Glucocorticoid receptor (Homo sapiens) (UniProt P04150); test: GR-GFP Redistribution (AID 450;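 active = compounds whose dose series gives a full or clear partial fitted curve of increased nuclear translocation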; note: potency is the fitted concentration of half-maximal effect); conditions: U2OS GR-GFP nuclear translocation, laser cytometry, 2 h
# [5] = target: Cytochrome P450 3A4 (Homo sapiens) (UniProt P08684); test: qHTS Assay for Activators of Cytochrome P450 3A4 (AID 885); note: nearly all actives have a fitted effect of over 65% in size
# Outline: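 20nM CYP3A4 + 25uM Luciferin-PPXE (=KM), 200mM KPO4; cpd 10 min RT; NADPH regen, 60 min RT; stop w/ detection buffer, 20 min; luminescence. Normalized to 57 uM ketoconazole.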
# [6] = target: Cytochrome P450 2C19 (Homo sapiens) (UniProt P33261); test: qHTS Assay for Inhibitors and Substrates of Cytochrome P450 2C19 (AID 899); note: potency is the fitted concentration of half-maximal effect; nearly all actives have a fitted effect of over 60% in size
# Outline: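 Signal comes from luciferase acting on luciferin released by CYP2C19-mediated hydroxylation of Luciferin-H EGE, 10uM (KM). Assay mix: 5nM enzyme, 50mM KPO4; 60 min at 37C with NADPH regeneration. Data normalized against 57uM ketoconazole.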
# [7] = target: Pyruvate kinase (Leishmania mexicana) (UniProt Q27686); test: qHTS Validation Assay for Inhibitors of Leishmania Mexicana Pyruvate Kinase (AID 945)
# Outline: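 Read-out: luminescence from PKLight stop/detection reagent, data normalized to DMSO. Reaction: 0.2 nM E451W LmPYK, 0.5 mM PEP, 0.1 mM ADP, pH 7.2, 1 h room temperature.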
# [8] = target: Pyruvate kinase PKM (Homo sapiens) (UniProt P14618); test: qHTS Assay for Activators of Human Muscle Pyruvate Kinase (AID 954; active = well fitted curve in the direction sought with a large enough effect, not every such curve was filed as active)
# Outline: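 Luminescence from a luciferase ATP-detection/stop reagent reported PKM2 activity. Reactions contained 0.1 nM purified human enzyme, 0.5 mM PEP, 0.1 mM ADP and 7 mM MgCl2 at pH 7.2, run 1 h at RT.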
# [9] = target: Alpha-galactosidase (Coffea arabica) (UniProt Q42656); test: Counterscreen for Glucocerebrosidase Inhibitors: qHTS Assay for Coffee Bean alpha-Galactosidase at pH 4.5 (AID 957)
# Outline: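 Coffee bean alpha-galactosidase 2 nM, substrate 4-MU-alpha-Gal 80 uM, pH 4.5 citrate/Tween-20, 20 min RT. Cpd titration 0.7 nM–77 uM. Stop pH 10, fluorescence 365/440 nm; Hill-equation AC50.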
# [10] = target: Alpha-galactosidase A (Homo sapiens) (UniProt P06280); test: Counterscreen for Glucocerebrosidase Inhibitors: qHTS Assay for Human alpha-Galactosidase at pH 4.5 (AID 992)
# Outline: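 Enzyme at 2 nM final was combined with compound (0.7 nM to 77 uM) and 80 uM 4-methylumbelliferyl alpha-D-galactopyranoside in 50 mM citric acid, 0.005% Tween-20, pH 4.5. After 20 min at room temperature, fluorescence was read (Ex 365/Em 440 nm); AC50 came from Hill fits.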
# [11] = target: alpha-glucosidase (Oryza sativa, rice) (UniProt Q653V4); test: Counterscreen for Glucocerebrosidase Inhibitors: qHTS Assay for Rice alpha-Glucosidase at pH 5.0 (AID 997)
# Outline: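 Rice alpha-glucosidase (4 nM final) with 400 uM 4-methylumbelliferyl-alpha-D-glucopyranoside in citrate buffer pH 5.0, 20 min at room temperature, stopped at pH 10; fluorescence 365/440 nm, compounds 0.7 nM–77 uM, AC50 from Hill fits.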
# [12] = target: Alpha-galactosidase (Coffea arabica) (UniProt Q42656); test: Counterscreen for Glucocerebrosidase Inhibitors: qHTS Assay for Coffee Bean alpha-Galactosidase at pH 5.9 (AID 998)
# Outline: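 Green coffee bean enzyme (2 nM) with 4-methylumbelliferyl alpha-D-galactopyranoside (80 uM) in 50 mM citric acid, 0.005% Tween-20, pH 5.9, 20 min at room temperature; compounds 0.7 nM–77 uM. Stopped at pH 10, fluorescence Ex365/Em440; Hill-fit AC50.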
# [13] = qHTS Assay for Lipid Storage Modulators (AID 1519; calls by dose curve); conditions: Drosophila S3 cells, BODIPY lipid droplet/cell ratio, laser cytometry, cells loaded with oleic acid
# Outline: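 Cells seeded at 5,000 per well were treated with compounds over a concentration series and loaded with oleic acid (400 uM, as added). Lipid droplet fluorescence (488 nm excitation, 500-530 nm channel) was read by laser-scanning cytometry and normalized to 20 uM Triacsin C.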
# [14] = target: DNA repair nuclease/redox regulator APEX1 (Homo sapiens) (UniProt P27695); test: qHTS Validation Assay for Inhibitors of the Human Apurinic/apyrimidinic Endonuclease 1 (APE1) (AID 1705;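 note: TAMRA fluorescence gain over two minutes as APE1 cuts a quenched THF abasic duplex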)
# Outline: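 Activity read as rising fluorescence (598 nm emission, 525 nm excitation) from incision of a TAMRA/BHQ-2 duplex carrying a THF abasic site (50 nM). Compound and enzyme sat 15 min at RT before substrate start; signal change between first and third 60-s reads.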
# [15] = Counterscreen for APE1 Inhibitors: Fluorescent Dye Displacement Validation Assay (AID 1707)
# Outline: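 Thiazole Orange displacement from dsDNA: 250 nM ThO with 50 nM TAMRA-labelled abasic-site (tetrahydrofuran) duplex in 50 mM Tris-HCl pH7.5, 50mM NaCl, 2 mM MgCl2, 0.01% Tween-20. Loss of endpoint fluorescence (ex 480 nm, em 540 nm) flags DNA binders.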
# [16] = qHTS for differential inhibitors of proliferation of Plasmodium falciparum line 7G8 (AID 1815)
# [17] = qHTS for differential inhibitors of proliferation of Plasmodium falciparum line GB4 (AID 1816); conditions: Potency: Plasmodium falciparum GB4 proliferation inhibition;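 note: potency is the fitted concentration of half-maximal effect; parasite growth measured after 72 h incubation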
# [18] = qHTS for differential inhibitors of proliferation of Plasmodium falciparum line D10 (AID 1877);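 note: potency is the fitted concentration of half-maximal effect; parasites grown with compound for 72 h before DNA staining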
# [19] = qHTS for differential inhibitors of proliferation of Plasmodium falciparum line Dd2 (AID 1882); conditions: Potency: Plasmodium falciparum Dd2 proliferation inhibition; note: nearly all actives have a fitted effect of over 65% in size
# Outline: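 Dd2-infected erythrocytes (0.3% parasitemia, 2.5% hematocrit final) incubated with compound 72 h at 37 C, 5% CO2; lysed with saponin/Triton buffer containing SYBR Green I, incubated overnight in the dark, then read by fluorescence (485/535 nm). Normalized to 0.29 uM artemisinin and DMSO.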
# [20] = qHTS for differential inhibitors of proliferation of Plasmodium falciparum line W2 (AID 1883); conditions: Potency: Plasmodium falciparum W2 proliferation inhibition;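 note: potency is the fitted concentration of half-maximal effect; parasites grown with compound for 72 h before lysis and staining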
# [21] = qHTS for differential inhibitors of proliferation of Plasmodium falciparum line HB3 (AID 1886); conditions: Potency: Plasmodium falciparum HB3 proliferation inhibition;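 note: potency is the fitted concentration of half-maximal effect; parasites grown with compound for 72 h before SYBR Green readout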
# [22] = target: Ferritin light chain (Equus caballus) (UniProt P02791); test: qHTS Validation Assay for Identification of Novel General Anesthetics (AID 2323)
# Outline: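 Competitive displacement of the profluorescent anesthetic 1-AMA (50% saturated, PBS) from 10 uM apoferritin, 10 min, room temperature. Activity is normalized 380/535 nm fluorescence; concentration-response fitted with a four-parameter Hill equation.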
# [23] = target: ATP-dependent DNA helicase Q1 (Homo sapiens) (UniProt P46063); test: qHTS Validation Assay for Inhibitors of RecQ-Like Dna Helicase 1 (RECQ1) (AID 2353)
# Outline: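 50 nM RECQ1T1 preincubated 15 min with compound in Tris pH 8.0 buffer with MgCl2, DTT, Tween-20 and 2.5 ug/ml poly(dI-dC); started with 200 nM TAMRA/BHQ-2 forked duplex and 2 mM ATP. Unwinding read as fluorescence (525/598 nm), two reads 2 h apart.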
# [24] = Validation screen for inhibitors of Lassa infection (AID 463096; calls by dose curve)
# [25] = Validation screen for small molecules that induce DNA re-replication in MCF 10A normal breast cells (AID 463097); note: nearly all actives have a fitted effect of over 60% in size
# Outline: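 Read-out is Hoechst total nuclear intensity by fluorescence scanning imager, flagging increased high-DNA-content nuclei. Compounds were incubated with MCF 10A cells for 48 hr (37 C, 5% CO2) before 40 min staining.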
# [26] = Quantitative high throughput screen for delayed death inhibitors of the malarial parasite plastid, 96 hour incubation (AID 488745);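 note: luciferase-expressing P. falciparum in erythrocytes at 2% hematocrit and 0.1% parasitemia; nearly all actives have a fitted effect of over 70% in size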
# Outline: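 Infected erythrocytes were added to compound in Albumax-supplemented RPMI 1640 at 0.1% parasitemia and 2% hematocrit (final), incubated 96 h at 37 C under 5% CO2, then luciferase reagent was added and luminescence measured.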
# [27] = target: M-phase phosphoprotein 8 (Homo sapiens) (UniProt Q99549); test: qHTS Validation Assay for Inhibitors for MPP8 Chromodomain Interactions with Methylated Histone Tails (AID 488949);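 note: AlphaScreen signal from MPP8 chromodomain bound to biotinylated H3K9me3 peptide; top concentration of the series differs between compounds; nearly all actives have a fitted effect of over 55% in size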
# Outline: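 AlphaScreen proximity signal from streptavidin donor and Ni-chelate acceptor beads (10 ug/mL each) reported binding of MPP8 to trimethyl-K9 H3(1-18) peptide, both at 50 nM. The complex formed 30 min before a 30 min compound exposure at room temperature, in PBS pH 7.4.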
# [28] = target: Transient receptor potential cation channel subfamily V member 1 (Homo sapiens) (UniProt Q8NER1); test: HTS Assay for Compounds that Act as Enhancers of the Vanilloid Receptor 1 (AID 488979)
# Outline: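 TRPV1 cells loaded with Fluo-8 calcium dye; compound added and Ca2+ signal (ex 480/em 520 nm) followed 3 min, then capsaicin at EC20 added and read 2 more min to detect enhancement.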
# [29] = target: Thyrotropin receptor (Homo sapiens) (UniProt P16473); test: qHTS Assay for Antagonists of the Thyroid Stimulating Hormone Receptor (AID 488980)
# Outline: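 Inhibition of cAMP raised by EC80 TSH (4 nM final) was read by HTRF, with lysate cAMP competing against cAMP-d2 for cryptate antibody after 30 min at room temperature. The cells were transfected HEK293 held in phosphodiesterase inhibitor RO 20-1724 at 70 uM.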
# [30] = target: Thyrotropin-releasing hormone receptor (Homo sapiens) (UniProt P34981); test: qHTS for Small Molecule Agonists and Allosteric Enhancers of Human TRH Receptor: Validation Screen for Agonists (AID 493127;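 active = calcium activation more than 3 SD above the typical response in the agonist read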;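 note: intracellular calcium rise by fluo-8 fluorescence before TRH EC20 addition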); conditions: TRH receptor agonist cell assay; at 2 µM; stronger effect = higher value
# Outline: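 Cells 2000/well, 10% FCS, 18 h 33.5C/5% CO2 → fluo-8 Ca dye, RT 30 min–1.5 h → FDSS baseline 10 × 1 s → compound added → 230 cycles (1 s/cycle) agonist mode. TRH controls.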
# [31] = target: Galactokinase (Homo sapiens) (UniProt P51570); test: qHTS Validation Assay for Inhibitors of Human Galactokinase (GALK) (AID 493189)
# Outline: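 Inhibition was measured as remaining ATP, detected by luciferase luminescence after a 1 h room-temperature reaction. Final conditions: 5 nM GALK, 100 uM galactose, 35 uM ATP, pH 8.0 HEPES buffer.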
# [32] = test system: Zika virus NS2B-NS3 protease; test: Primary screen GU AMC qHTS for Zika virus inhibitors (AID 1347154); note: nearly all actives have a fitted effect of over 70% in size
# Outline: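 Unlinked Zika NS2B hydrophilic domain–NS3 protease complex at 25 nM in 10 mM Tris-HCl pH 8.0, 0.01% Tween 20, with an AMC peptide substrate. Fluorescence change (340/450 nm) over 15 min at room temperature, normalized to controls, fitted to 4-parameter Hill.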
# [33] = Primary qHTS for small molecule stabilizers of the endoplasmic reticulum resident proteome: Secreted ER Calcium Modulated Protein (SERCaMP) assay (AID 1508630); note: potency is the fitted concentration of half-maximal effect
# Outline: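 GLuc-SERCaMP-expressing SH-SY5Y cells, pretreated 16 h with compound, are challenged with thapsigargin to empty ER calcium stores; after 4 h, coelenterazine is added directly to the medium and luminescence is imaged.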
# Chain of Alpha-galactosidase (Coffea arabica) (Q42656 whole entry, looked up): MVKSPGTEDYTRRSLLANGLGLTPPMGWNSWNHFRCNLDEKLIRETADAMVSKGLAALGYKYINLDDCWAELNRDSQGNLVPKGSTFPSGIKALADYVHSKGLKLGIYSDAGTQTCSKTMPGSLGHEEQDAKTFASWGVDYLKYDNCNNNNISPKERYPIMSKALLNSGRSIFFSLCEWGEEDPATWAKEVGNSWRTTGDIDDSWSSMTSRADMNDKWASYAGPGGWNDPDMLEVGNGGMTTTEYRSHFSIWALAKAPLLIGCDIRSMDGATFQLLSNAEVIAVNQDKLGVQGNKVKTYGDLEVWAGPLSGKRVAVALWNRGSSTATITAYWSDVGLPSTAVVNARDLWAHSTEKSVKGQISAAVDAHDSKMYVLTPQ
# Chain of DNA repair nuclease/redox regulator APEX1 (Homo sapiens) (P27695 whole entry, looked up): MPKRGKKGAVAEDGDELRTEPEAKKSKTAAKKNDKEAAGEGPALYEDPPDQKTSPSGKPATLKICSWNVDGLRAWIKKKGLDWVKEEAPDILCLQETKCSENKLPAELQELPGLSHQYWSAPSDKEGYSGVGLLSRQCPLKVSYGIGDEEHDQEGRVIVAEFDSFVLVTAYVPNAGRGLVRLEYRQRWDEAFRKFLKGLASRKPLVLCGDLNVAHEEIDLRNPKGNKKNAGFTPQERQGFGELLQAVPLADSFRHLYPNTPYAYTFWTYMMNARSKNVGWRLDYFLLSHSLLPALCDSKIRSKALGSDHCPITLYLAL
# Chain of Cytochrome P450 1A2 (Homo sapiens) (P05177 whole entry, looked up): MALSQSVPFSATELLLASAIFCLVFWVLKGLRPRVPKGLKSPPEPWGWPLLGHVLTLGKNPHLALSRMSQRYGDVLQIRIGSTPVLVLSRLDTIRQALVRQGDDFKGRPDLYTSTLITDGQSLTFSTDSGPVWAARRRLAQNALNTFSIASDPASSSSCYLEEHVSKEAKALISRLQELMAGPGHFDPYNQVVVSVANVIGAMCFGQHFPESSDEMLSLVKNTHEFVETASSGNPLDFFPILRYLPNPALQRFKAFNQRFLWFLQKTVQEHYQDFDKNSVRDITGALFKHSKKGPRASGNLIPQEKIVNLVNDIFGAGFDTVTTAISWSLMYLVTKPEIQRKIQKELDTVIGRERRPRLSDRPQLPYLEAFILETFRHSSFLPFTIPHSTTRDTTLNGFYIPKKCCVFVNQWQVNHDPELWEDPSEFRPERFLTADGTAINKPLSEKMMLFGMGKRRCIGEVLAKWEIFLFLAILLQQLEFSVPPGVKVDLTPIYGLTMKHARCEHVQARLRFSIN
# Chain of Pyruvate kinase PKM (Homo sapiens) (P14618 whole entry, looked up): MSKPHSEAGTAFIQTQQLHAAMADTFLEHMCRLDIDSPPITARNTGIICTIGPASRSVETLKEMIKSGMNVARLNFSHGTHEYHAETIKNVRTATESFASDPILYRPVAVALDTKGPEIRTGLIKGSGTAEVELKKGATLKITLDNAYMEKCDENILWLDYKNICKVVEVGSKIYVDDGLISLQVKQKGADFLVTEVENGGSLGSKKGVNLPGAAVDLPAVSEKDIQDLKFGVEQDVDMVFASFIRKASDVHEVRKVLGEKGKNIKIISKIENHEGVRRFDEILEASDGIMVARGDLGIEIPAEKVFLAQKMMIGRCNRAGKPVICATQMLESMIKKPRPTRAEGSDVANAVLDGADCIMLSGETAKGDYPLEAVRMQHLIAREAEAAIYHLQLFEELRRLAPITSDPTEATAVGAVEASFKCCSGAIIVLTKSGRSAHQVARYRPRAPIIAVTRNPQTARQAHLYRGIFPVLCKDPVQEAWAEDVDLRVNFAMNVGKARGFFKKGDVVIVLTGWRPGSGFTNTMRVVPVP
# Chain of Ferritin light chain (Equus caballus) (P02791 2-175 limits assumed): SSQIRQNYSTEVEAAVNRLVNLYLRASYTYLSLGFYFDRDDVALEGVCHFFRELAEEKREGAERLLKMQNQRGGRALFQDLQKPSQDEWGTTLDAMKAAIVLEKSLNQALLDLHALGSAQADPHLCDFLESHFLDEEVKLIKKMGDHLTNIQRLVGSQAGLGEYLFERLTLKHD
# Chain of Transient receptor potential cation channel subfamily V member 1 (Homo sapiens) (Q8NER1 whole entry, looked up): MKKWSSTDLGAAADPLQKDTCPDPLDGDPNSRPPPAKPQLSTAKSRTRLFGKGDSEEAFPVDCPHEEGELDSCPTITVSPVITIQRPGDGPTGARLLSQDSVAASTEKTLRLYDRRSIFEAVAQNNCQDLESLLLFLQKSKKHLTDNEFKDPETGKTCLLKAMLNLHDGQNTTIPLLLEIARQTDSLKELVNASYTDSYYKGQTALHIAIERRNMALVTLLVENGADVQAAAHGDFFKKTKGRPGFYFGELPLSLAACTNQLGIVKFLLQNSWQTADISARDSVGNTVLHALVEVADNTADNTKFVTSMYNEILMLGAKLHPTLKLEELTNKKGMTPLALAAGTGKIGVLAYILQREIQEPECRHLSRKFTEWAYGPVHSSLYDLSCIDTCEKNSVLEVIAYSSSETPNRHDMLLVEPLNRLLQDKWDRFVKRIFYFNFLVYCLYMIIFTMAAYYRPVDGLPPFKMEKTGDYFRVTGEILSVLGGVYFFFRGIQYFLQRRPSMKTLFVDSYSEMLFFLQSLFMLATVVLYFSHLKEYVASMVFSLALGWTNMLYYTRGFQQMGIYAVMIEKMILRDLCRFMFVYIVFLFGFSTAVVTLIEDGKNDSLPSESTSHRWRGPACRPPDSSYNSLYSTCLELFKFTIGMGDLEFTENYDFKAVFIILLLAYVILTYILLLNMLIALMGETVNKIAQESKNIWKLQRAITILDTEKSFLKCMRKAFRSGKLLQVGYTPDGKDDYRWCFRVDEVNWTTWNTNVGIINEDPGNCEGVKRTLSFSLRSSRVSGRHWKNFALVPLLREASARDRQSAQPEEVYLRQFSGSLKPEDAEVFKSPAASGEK
# Chain of Thyrotropin-releasing hormone receptor (Homo sapiens) (P34981 whole entry, looked up): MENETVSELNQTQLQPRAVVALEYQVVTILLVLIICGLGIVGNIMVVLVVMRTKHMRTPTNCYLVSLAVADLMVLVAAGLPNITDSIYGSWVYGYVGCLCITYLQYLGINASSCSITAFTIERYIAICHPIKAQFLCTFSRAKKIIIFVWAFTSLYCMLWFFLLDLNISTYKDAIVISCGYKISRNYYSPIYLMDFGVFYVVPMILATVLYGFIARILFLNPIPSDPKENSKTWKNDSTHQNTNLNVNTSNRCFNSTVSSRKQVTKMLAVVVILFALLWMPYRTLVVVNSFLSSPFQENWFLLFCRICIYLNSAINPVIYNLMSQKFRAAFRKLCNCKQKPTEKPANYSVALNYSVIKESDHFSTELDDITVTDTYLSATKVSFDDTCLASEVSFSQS
# Chain of Galactokinase (Homo sapiens) (P51570 whole entry, looked up): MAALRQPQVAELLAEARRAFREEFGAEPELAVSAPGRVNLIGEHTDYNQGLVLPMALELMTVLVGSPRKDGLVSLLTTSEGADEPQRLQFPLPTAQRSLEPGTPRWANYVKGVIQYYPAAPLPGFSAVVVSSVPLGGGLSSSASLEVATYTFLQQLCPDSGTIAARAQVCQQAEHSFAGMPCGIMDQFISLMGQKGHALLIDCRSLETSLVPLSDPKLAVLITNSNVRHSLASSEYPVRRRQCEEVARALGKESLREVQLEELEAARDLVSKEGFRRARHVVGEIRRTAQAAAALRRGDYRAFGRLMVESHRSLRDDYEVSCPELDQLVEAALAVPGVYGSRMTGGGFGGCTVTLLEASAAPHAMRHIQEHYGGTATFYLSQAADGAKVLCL
# Chain of M-phase phosphoprotein 8 (Homo sapiens) (Q99549 whole entry, looked up): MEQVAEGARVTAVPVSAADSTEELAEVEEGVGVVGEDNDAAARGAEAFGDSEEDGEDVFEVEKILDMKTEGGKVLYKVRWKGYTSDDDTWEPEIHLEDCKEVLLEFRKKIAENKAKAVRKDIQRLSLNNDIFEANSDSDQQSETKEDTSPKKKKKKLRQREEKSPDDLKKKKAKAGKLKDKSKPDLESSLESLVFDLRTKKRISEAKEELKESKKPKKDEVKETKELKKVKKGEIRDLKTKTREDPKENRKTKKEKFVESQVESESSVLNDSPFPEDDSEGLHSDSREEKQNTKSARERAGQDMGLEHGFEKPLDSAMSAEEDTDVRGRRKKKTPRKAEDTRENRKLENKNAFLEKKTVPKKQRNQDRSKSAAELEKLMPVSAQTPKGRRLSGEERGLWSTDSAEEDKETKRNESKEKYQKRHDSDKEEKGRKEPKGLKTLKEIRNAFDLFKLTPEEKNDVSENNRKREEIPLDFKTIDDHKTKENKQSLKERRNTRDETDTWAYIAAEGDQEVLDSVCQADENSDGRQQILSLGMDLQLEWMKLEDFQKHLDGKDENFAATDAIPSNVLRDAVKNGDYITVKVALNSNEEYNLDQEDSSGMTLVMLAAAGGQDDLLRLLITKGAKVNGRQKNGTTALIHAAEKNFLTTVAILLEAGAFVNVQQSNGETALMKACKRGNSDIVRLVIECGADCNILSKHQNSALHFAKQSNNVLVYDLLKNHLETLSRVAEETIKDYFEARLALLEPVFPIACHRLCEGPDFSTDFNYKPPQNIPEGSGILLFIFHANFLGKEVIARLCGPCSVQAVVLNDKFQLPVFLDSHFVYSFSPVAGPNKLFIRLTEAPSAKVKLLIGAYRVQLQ
# Chain of Pyruvate kinase (Leishmania mexicana) (Q27686 2-499 E452W): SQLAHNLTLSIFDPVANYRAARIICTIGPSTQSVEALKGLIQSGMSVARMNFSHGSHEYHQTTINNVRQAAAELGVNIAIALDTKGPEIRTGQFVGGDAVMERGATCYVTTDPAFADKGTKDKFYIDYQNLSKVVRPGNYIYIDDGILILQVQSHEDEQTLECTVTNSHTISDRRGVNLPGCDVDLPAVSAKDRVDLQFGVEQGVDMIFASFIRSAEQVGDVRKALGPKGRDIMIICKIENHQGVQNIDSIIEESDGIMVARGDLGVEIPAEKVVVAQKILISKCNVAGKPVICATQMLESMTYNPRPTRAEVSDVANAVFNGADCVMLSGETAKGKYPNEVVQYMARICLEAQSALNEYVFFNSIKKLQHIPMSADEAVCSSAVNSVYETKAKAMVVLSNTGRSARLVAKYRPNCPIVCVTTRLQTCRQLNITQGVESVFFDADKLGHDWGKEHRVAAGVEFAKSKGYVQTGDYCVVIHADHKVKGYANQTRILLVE
smiles,measurement,setting,value
COc1ccc(-n2nc(C(F)(F)F)cc2-c2ccc(Cl)cc2)cc1,outcome,[1],inactive
same,Potency,[2],0.501 µM (active)
same,"activity change, negative = inhibition",[3],-91.5% (active)
same,Potency,[4],> 46 µM (inactive)
same,Potency,[5],inactive
same,Potency,[6],7.94 µM (active)
same,outcome,[7],inactive
same,outcome,[8],inactive
same,outcome,[9],inactive
same,outcome,[10],inactive
same,outcome,[11],inactive
same,outcome,[12],inactive
same,"activity change, negative = inhibition",[13]; at 57.5 µM (top of the series),-0.483% (inactive)
same,max response,[13]; measured here: cell count channel max response,-38.3%
same,max response,[13]; measured here: lipid channel max response,-37.8%
same,Potency,[14],inactive
same,Potency,[15],inactive
same,Potency,[17],11.2 µM (active)
same,Potency,[18],12.6 µM (active)
same,Potency,[19],inactive
same,Potency,[20],10 µM (active)
same,Potency,[21],12.6 µM (active)
same,outcome,[22],inactive
same,Potency,[23],inactive
same,Potency,[24],inactive
same,Potency,[25],inactive
same,Potency,[26],inactive
same,Potency,[27],inactive
same,outcome,[28],inactive
same,outcome,[29],inactive
same,activation,[30],-9.62% (inactive)
same,outcome,[31],inactive
same,Potency,[32],inactive
same,Potency,[33],inactive
CO[C@@H]1C[C@@H](C[C@H]2CC[C@H](C)[C@@H]([C@@H](C)C(=O)O)O2)O[C@]2(O[C@](C)([C@H]3CC[C@@](C)(C4OC([C@H]5O[C@@](O)(CO)[C@H](C)C[C@@H]5C)C[C@@H]4C)O3)C[C@H]2C)[C@@H]1C (some centres not stated),Potency,[32],inactive
same,Potency,[33],inactive
Clc1ccc(C2CC3CCC2N3)cn1 (configuration not stated),Potency,[32],inactive
same,Potency,[33],inactive
Cc1[nH]c2ccc(Cl)cc2c1C1=CCNCC1,Potency,[32],inactive
same,Potency,[33],35.5 µM (active)
COc1cccc2c1C13CC[N+]4(CC5CC5)CO[C@]1(CCC(=O)C3)C4C2,Potency,[32],inactive
same,Potency,[33],inactive
CCCCC[C@@H](/C=C/C=C\CCCCCCCC(=O)O)OO,"activity change, negative = inhibition",[32],3.22% [at 0.59 µM] (inactive)
same,"activity change, negative = inhibition",[33],-19.4% [at 0.478 µM] (inactive)
O=C(O)/C=C/CO,Potency,[32],inactive
same,Potency,[33],inactive
